# This is part of a sample that, as a whole, favours compounds with a hit. Of some 79,000 tested, about 15% had one in any assay. A number with no mark means an inactive call. Activity calls are given as the source filed them. Rule as the data show it: active = growth inhibition above about 70%; inactive = the rest.
# Legend:
# [1] = NCI Yeast Anticancer Drug Screen. Data for the rad52 strain (AID 147);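 also: 0% = growth of vehicle-treated control cultures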; settings: S. cerevisiae rad52 mutant growth inhibition, stronger effect = higher value
# In short: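 Vehicle-treated cultures served as the reference for growth inhibition of compound-exposed yeast bearing a DNA repair mutation.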
# [2] = NCI Yeast Anticancer Drug Screen. Data for the wt1 strain (AID 149);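 also: 0% = growth of vehicle-treated wt1 cultures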; settings: S. cerevisiae wt1 strain (SPY 50644) growth inhibition, stronger effect = higher value
# In short: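 Each compound is tested on wt1 yeast and the loss of growth versus vehicle gives the inhibition value.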
# [3] = NCI Yeast Anticancer Drug Screen. Data for the rad50EPP+ strain (AID 151);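 also: 0% = growth of vehicle-treated control cultures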; settings: S. cerevisiae rad50 mutant strain, stronger effect = higher value
# In short: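 In this screen, rad50EPP+ yeast were exposed to compounds. Growth inhibition was scored against vehicle-treated controls.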
# [4] = NCI Yeast Anticancer Drug Screen. Data for the mgt1 strain (AID 153); settings: S. cerevisiae mgt1 mutant growth inhibition, stronger effect = higher value
# In short: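 mgt1 strain exposed; growth vs vehicle control recorded as inhibition.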
# [5] = NCI Yeast Anticancer Drug Screen. Data for the rad50 strain (AID 155);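 also: 0% = growth of vehicle-only cultures of the same strain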; settings: S. cerevisiae rad50 strain growth inhibition, stronger effect = higher value
# In short: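 Vehicle-treated cultures provide the reference for the growth inhibition reported for compound-exposed, repair-deficient yeast.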
# [6] = NCI Yeast Anticancer Drug Screen. Data for the mec2-1 strain (AID 157); settings: S. cerevisiae mec2-1 strain, stronger effect = higher value
# In short: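 Vehicle-treated cultures served as reference for growth inhibition of compound-exposed mec2-1 yeast.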
# [7] = NCI Yeast Anticancer Drug Screen. Data for the rad14 strain (AID 159);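 also: 0% = growth of vehicle-treated control cultures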; settings: S. cerevisiae rad14 strain growth inhibition, stronger effect = higher value
# In short: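 Inhibition of growth is reported for a repair-deficient yeast mutant following compound treatment, calculated relative to cultures that received vehicle.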
# [8] = NCI Yeast Anticancer Drug Screen. Data for the sgs1 mgt1 strain (AID 161);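 also: 0% = growth of cultures given vehicle only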; settings: S. cerevisiae sgs1 mgt1 strain, stronger effect = higher value
# In short: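 Mutant yeast exposed to compound; growth scored against vehicle-only wells.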
# [9] = NCI Yeast Anticancer Drug Screen. Data for the CLN2oe strain (AID 163);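 also: 0% = growth of vehicle-only control cultures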; settings: S. cerevisiae CLN2oe strain, stronger effect = higher value
# In short: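 Inhibition relative to vehicle-treated yeast is reported. Cells: strain with genetic alteration in cell-cycle control, grown with compound.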
# [10] = NCI Yeast Anticancer Drug Screen. Data for the cln2 rad14 strain (AID 165);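 also: 0% = growth equal to vehicle treated cultures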; settings: S. cerevisiae cln2 rad14 strain, stronger effect = higher value
# In short: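 Each compound was tested on cln2 rad14 yeast. Inhibition of growth was calculated against vehicle-exposed controls.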
# [11] = NCI Yeast Anticancer Drug Screen. Data for the bub3 strain (AID 167); settings: S. cerevisiae bub3 mutant strain, stronger effect = higher value
# In short: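 Mutant yeast screening strain plus compound; vehicle-treated cultures serve as the 0% inhibition reference.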
# [12] = NCI Yeast Anticancer Drug Screen. Data for the wt2 strain (AID 169); settings: S. cerevisiae wt2 strain growth inhibition, stronger effect = higher value
# In short: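 Inhibition of yeast growth was determined after compound treatment, normalised to controls receiving only vehicle.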
# [13] = NCI Yeast Anticancer Drug Screen. Data for the mlh1 strain (AID 171);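 also: 0% = growth of vehicle-treated control cultures of the same strain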; settings: S. cerevisiae mlh1 strain growth inhibition, stronger effect = higher value
# In short: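 Vehicle-normalised growth inhibition of a repair- or checkpoint-altered yeast strain following compound treatment.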
# [14] = NCI Yeast Anticancer Drug Screen. Data for the sgs1 strain (AID 173);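 also: 0% = growth of vehicle-only control cultures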; settings: S. cerevisiae sgs1 mutant, stronger effect = higher value
# In short: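 Screen format: yeast with repair or checkpoint alterations, compound exposure, growth read relative to vehicle.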
# [15] = NCI Yeast Anticancer Drug Screen. Data for the mlh1 rad18 strain (AID 175); settings: S. cerevisiae mlh1 rad18 strain growth inhibition, stronger effect = higher value
# In short: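 Vehicle-treated cultures served as the reference for growth inhibition in a yeast strain carrying DNA damage repair alterations exposed to each compound.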
# [16] = NCI Yeast Anticancer Drug Screen. Data for the rad18 strain (AID 177); settings: S. cerevisiae rad18 mutant growth inhibition, stronger effect = higher value
# In short: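 Test articles were incubated with altered yeast defective in DNA damage repair. Results are given as inhibition of growth versus vehicle.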
# [17] = at 5.0 µM (retest, dose inferred, filed as 0.5)
# [18] = at 50.0 µM (retest, dose inferred, filed as 5.0)
smiles,measurement,setting,value
O=C1c2ccccc2-c2n[nH]c3cccc1c23,growth inhibition,[1]; at 1.2 µM,-28%
same,growth inhibition,[1]; at 3.7 µM,10%
same,growth inhibition,[1]; at 11.0 µM,69%
same,growth inhibition,[1]; at 33.0 µM,84% (active)
same,growth inhibition,[1]; at 100.0 µM,78% (active)
same,growth inhibition,[2]; at 1.2 µM,-21%
same,growth inhibition,[2]; at 3.7 µM,-28%
same,growth inhibition,[2]; at 11.0 µM,-12%
same,growth inhibition,[2]; at 33.0 µM,10%
same,growth inhibition,[2]; at 100.0 µM,11%
same,growth inhibition,[3]; at 1.2 µM,7%
same,growth inhibition,[3]; at 3.7 µM,69%
same,growth inhibition,[3]; at 11.0 µM,86% (active)
same,growth inhibition,[3]; at 33.0 µM,88% (active)
same,growth inhibition,[3]; at 100.0 µM,73% (active)
same,growth inhibition,[4]; at 1.2 µM,-40%
same,growth inhibition,[4]; at 3.7 µM,-32%
same,growth inhibition,[4]; at 11.0 µM,-10%
same,growth inhibition,[4]; at 33.0 µM,27%
same,growth inhibition,[4]; at 100.0 µM,32%
same,growth inhibition,[5]; at 1.2 µM,-21%
same,growth inhibition,[5]; at 3.7 µM,29%
same,growth inhibition,[5]; [17],100% (active)
same,growth inhibition,[5]; at 11.0 µM,67%
same,growth inhibition,[5]; at 33.0 µM,79% (active)
same,growth inhibition,[5]; [18],99% (active)
same,growth inhibition,[5]; at 50.0 µM,69.2%
same,growth inhibition,[5]; at 100.0 µM,74% (active)
same,growth inhibition,[6]; at 1.2 µM,-67%
same,growth inhibition,[6]; at 3.7 µM,-38%
same,growth inhibition,[6]; [17],100% (active)
same,growth inhibition,[6]; at 11.0 µM,-5%
same,growth inhibition,[6]; at 33.0 µM,26%
same,growth inhibition,[6]; [18],100% (active)
same,growth inhibition,[6]; at 50.0 µM,54.3%
same,growth inhibition,[6]; at 100.0 µM,46%
same,growth inhibition,[7]; at 1.2 µM,-18%
same,growth inhibition,[7]; at 3.7 µM,-24%
same,growth inhibition,[7]; at 11.0 µM,-6%
same,growth inhibition,[7]; at 33.0 µM,23%
same,growth inhibition,[7]; at 100.0 µM,28%
same,growth inhibition,[8]; [17],-5%
same,growth inhibition,[8]; [18],86% (active)
same,growth inhibition,[8]; at 50.0 µM,78.1% (active)
same,growth inhibition,[9]; at 1.2 µM,-52%
same,growth inhibition,[9]; at 3.7 µM,-21%
same,growth inhibition,[9]; at 11.0 µM,-26%
same,growth inhibition,[9]; at 33.0 µM,-6%
same,growth inhibition,[9]; at 100.0 µM,1%
same,growth inhibition,[10]; [17],44%
same,growth inhibition,[10]; [18],87% (active)
same,growth inhibition,[10]; at 50.0 µM,38.9%
same,growth inhibition,[11]; at 1.2 µM,-1%
same,growth inhibition,[11]; at 3.7 µM,-15%
same,growth inhibition,[11]; [17],0%
same,growth inhibition,[11]; at 11.0 µM,22%
same,growth inhibition,[11]; at 33.0 µM,46%
same,growth inhibition,[11]; [18],89% (active)
same,growth inhibition,[11]; at 50.0 µM,65.6%
same,growth inhibition,[11]; at 100.0 µM,53%
same,growth inhibition,[12]; at 1.2 µM,-20%
same,growth inhibition,[12]; at 3.7 µM,-20%
same,growth inhibition,[12]; at 11.0 µM,2%
same,growth inhibition,[12]; at 33.0 µM,41%
same,growth inhibition,[12]; at 100.0 µM,36%
same,growth inhibition,[13]; at 1.2 µM,-42%
same,growth inhibition,[13]; at 3.7 µM,-38%
same,growth inhibition,[13]; at 11.0 µM,9%
same,growth inhibition,[13]; at 33.0 µM,39%
same,growth inhibition,[13]; at 100.0 µM,58%
same,growth inhibition,[14]; at 1.2 µM,-39%
same,growth inhibition,[14]; at 3.7 µM,-16%
same,growth inhibition,[14]; at 11.0 µM,3%
same,growth inhibition,[14]; at 33.0 µM,35%
same,growth inhibition,[14]; at 100.0 µM,27%
same,growth inhibition,[15]; [17],100% (active)
same,growth inhibition,[15]; [18],100% (active)
same,growth inhibition,[15]; at 50.0 µM,81.1% (active)
same,growth inhibition,[16]; at 1.2 µM,-49%
same,growth inhibition,[16]; at 3.7 µM,-32%
same,growth inhibition,[16]; at 11.0 µM,-1%
same,growth inhibition,[16]; at 33.0 µM,33%
same,growth inhibition,[16]; at 100.0 µM,50%
CCCCCCCCCCCC1=C(O)C(=O)C=C(O)C1=O,growth inhibition,[1]; at 1.2 µM,-7%
same,growth inhibition,[1]; at 3.7 µM,-2%
same,growth inhibition,[1]; at 11.0 µM,68%
same,growth inhibition,[1]; at 33.0 µM,88% (active)
same,growth inhibition,[1]; at 100.0 µM,94% (active)
same,growth inhibition,[2]; at 1.2 µM,-4%
same,growth inhibition,[2]; at 3.7 µM,-7%
same,growth inhibition,[2]; at 11.0 µM,64%
same,growth inhibition,[2]; at 33.0 µM,94% (active)
same,growth inhibition,[2]; at 100.0 µM,91% (active)
same,growth inhibition,[3]; at 1.2 µM,-5%
same,growth inhibition,[3]; at 3.7 µM,-14%
same,growth inhibition,[3]; at 11.0 µM,31%
same,growth inhibition,[3]; at 33.0 µM,79% (active)
same,growth inhibition,[3]; at 100.0 µM,84% (active)
same,growth inhibition,[4]; at 1.2 µM,-3%
same,growth inhibition,[4]; at 3.7 µM,-5%
same,growth inhibition,[4]; at 11.0 µM,22%
same,growth inhibition,[4]; at 33.0 µM,89% (active)
same,growth inhibition,[4]; at 100.0 µM,91% (active)
same,growth inhibition,[5]; at 1.2 µM,-15%
same,growth inhibition,[5]; at 3.7 µM,-15%
same,growth inhibition,[5]; [17],32%
same,growth inhibition,[5]; at 11.0 µM,36%
same,growth inhibition,[5]; at 33.0 µM,94% (active)
same,growth inhibition,[5]; [18],79% (active)
same,growth inhibition,[5]; at 50.0 µM,46.5%
same,growth inhibition,[5]; at 100.0 µM,93% (active)
same,growth inhibition,[6]; at 1.2 µM,-7%
same,growth inhibition,[6]; at 3.7 µM,-4%
same,growth inhibition,[6]; [17],9%
same,growth inhibition,[6]; at 11.0 µM,63%
same,growth inhibition,[6]; at 33.0 µM,94% (active)
same,growth inhibition,[6]; [18],90% (active)
same,growth inhibition,[6]; at 50.0 µM,37.9%
same,growth inhibition,[6]; at 100.0 µM,95% (active)
same,growth inhibition,[7]; at 1.2 µM,2%
same,growth inhibition,[7]; at 3.7 µM,0%
same,growth inhibition,[7]; at 11.0 µM,80% (active)
same,growth inhibition,[7]; at 33.0 µM,96% (active)
same,growth inhibition,[7]; at 100.0 µM,80% (active)
same,growth inhibition,[8]; [17],30%
same,growth inhibition,[8]; [18],85% (active)
same,growth inhibition,[8]; at 50.0 µM,46.9%
same,growth inhibition,[9]; at 1.2 µM,-7%
same,growth inhibition,[9]; at 3.7 µM,-17%
same,growth inhibition,[9]; at 11.0 µM,63%
same,growth inhibition,[9]; at 33.0 µM,93% (active)
same,growth inhibition,[9]; at 100.0 µM,91% (active)
same,growth inhibition,[10]; [17],-11%
same,growth inhibition,[10]; [18],88% (active)
same,growth inhibition,[10]; at 50.0 µM,35.9%
same,growth inhibition,[11]; at 1.2 µM,-10%
same,growth inhibition,[11]; at 3.7 µM,-4%
same,growth inhibition,[11]; [17],81% (active)
same,growth inhibition,[11]; at 11.0 µM,54%
same,growth inhibition,[11]; at 33.0 µM,96% (active)
same,growth inhibition,[11]; [18],89% (active)
same,growth inhibition,[11]; at 50.0 µM,57%
same,growth inhibition,[11]; at 100.0 µM,95% (active)
